In PubChem BioAssay (EPA / NIEHS) one finds outcome and AC50 data, which are given here for eleven compounds.

Results filed as inconclusive are left out. Active and inactive are the calls of the source. How the source made its calls, unless noted: active means hit-call score of the fitted dose curve at least 0.9, where 1 is the maximum; inconclusive means response in the unintended direction; inactive means score below 0.9.

The nature of experiment [1]: ATG_TAL_CIS: Attagene CIS-FACTORIAL HepG2 Assay for human TAL Basal Promoter (AID 2282966; active means hit-call score of the fitted dose curve at least 0.9, where 1 is the maximum; inactive means score below 0.9;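 further: background control endpoint measuring basal TAL promoter reporter mRNA not a specific factor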). To be noted: HepG2 Attagene cis-factorial TAL promoter reporter; actives raise or lower the signal. The gist of the method: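 Steps: transfect HepG2 with multiple reporter transcription units; dose 24 h; isolate RNA, reverse-transcribe, PCR-amplify, label with 6-FAM, digest with HpaI; resolve by capillary electrophoresis. Bidirectional fitting against DMSO baseline.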

Experiment [2] is described as follows: ATG_TGFb_CIS: Attagene CIS-FACTORIAL HepG2 Assay for human Transforming Growth Factor (TGF) (AID 2282967; active means hit-call score of the fitted dose curve at least 0.9, where 1 is the maximum; inactive means score below 0.9). To be noted: HepG2 Attagene CIS TGFb reporter, mRNA transcription; actives raise or lower the signal. In a few lines: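 After a 24-hour incubation with compound, transfected HepG2 cells were lysed for RNA; reporter cDNA was amplified, fluorescently end-labeled and separated by CE. DMSO served as baseline for bidirectional fits.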

A short description of experiment [3]: ATG_VDRE_CIS: Attagene CIS-FACTORIAL HepG2 Assay for human Vitamin D Receptor Element (VDRE) (AID 2282968; active means hit-call score of the fitted dose curve at least 0.9, where 1 is the maximum; inactive means score below 0.9). To be noted: HepG2 VDRE cis-reporter transcription, actives raise or lower the signal. The gist of the method:
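Reporter mRNA induction, quantified by capillary electrophoresis of fluorescently labelled RT-PCR products, was read 24 h after dosing HepG2 cells carrying transiently transfected cis-regulated reporter units; gain or loss relative to DMSO.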

In experiment [4] the target is Estrogen receptor (Homo sapiens) (UniProt P03372). Kind of experiment: ATG_ERa_TRANS: Attagene TRANS-FACTORIAL HepG2 Assay for human Estrogen Receptor alpha (ERa) (AID 2282970). To be noted: HepG2 Attagene TRANS ERa GAL4 reporter, mRNA. The gist of the method:
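Multiplexed cell-based reporter format in HepG2: chimeric ERa-Gal4 protein drives GAL4-UAS reporter transcription. Fluorescent reporter mRNA quantified by capillary electrophoresis 24 hours after dosing; endpoint fitted as signal gain against DMSO.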

In experiment [5] the target is X-box-binding protein 1 (Homo sapiens) (UniProt P17861). Kind of experiment: ATG_Xbp1_CIS: Attagene CIS-FACTORIAL HepG2 Assay for human X-box Binding Protein 1 (XBP1) (AID 2282972; active means hit-call score of the fitted dose curve at least 0.9, where 1 is the maximum; inactive means score below 0.9). To be noted: HepG2 XBP1 cis-element reporter, Attagene multiplex; actives raise or lower the signal. The gist of the method:
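Fluorescence-labelled cDNA fragments from reporter transcripts, separated by capillary electrophoresis, give the signal. Source: HepG2 cells transfected with promoter-driven reporter units, harvested 24 h post-dose. DMSO served as reference for bidirectional curve fitting.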

A short description of experiment [6]: ATG_M_19_TRANS: Attagene TRANS-FACTORIAL HepG2 Assay for M19 Transcription Factor (Internal Marker) (AID 2282974). To be noted: HepG2 Attagene TRANS-FACTORIAL M19 internal marker reporter. The gist of the method:
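HepG2 transiently transfected with GAL4-UAS multiplex reporter constructs, exposed 24 h; reporter RNA quantified by RT-PCR, 6-FAM labeling, HpaI digestion and capillary electrophoresis; internal background marker fitted upward versus DMSO.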

A short description of experiment [7]: ATG_GAL4_TRANS: Attagene TRANS-FACTORIAL HepG2 Assay for GAL4 (Internal Marker) (AID 2282976). To be noted: HepG2 Attagene TRANS GAL4 internal marker reporter. The gist of the method: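 Liver HepG2 line bearing multiplexed GAL4-UAS reporter constructs; 24 h chemical treatment. Transcripts were quantified as fluorescent fragments on capillary electrophoresis after RT-PCR and HpaI cut, with activity fitted upward from DMSO.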

The target of experiment [8] is Glucocorticoid receptor (Homo sapiens) (UniProt P04150). Kind of experiment: ATG_GR_TRANS: Attagene TRANS-FACTORIAL HepG2 Assay for human Glucocorticoid Receptor (GR) (AID 2282978).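 Further: activators score as hits since higher reporter transcript over DMSO is fitted.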 To be noted: HepG2 Attagene TRANS GR reporter, mRNA transcription. In a few lines: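 HepG2 cells transiently transfected with GAL4-UAS reporter units and exogenous GR-Gal4 chimera, dosed 24 h. Reporter mRNA by RT-PCR, FAM labeling, HpaI digest and capillary electrophoresis; gain-of-signal fit versus DMSO.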

Experiment [9] addresses Oxysterols receptor LXR-alpha (Homo sapiens) (UniProt Q13133). Kind of experiment: ATG_LXRa_TRANS: Attagene TRANS-FACTORIAL HepG2 Assay for human Liver X Receptor alpha (LXRa) (AID 2282980). To be noted: HepG2 Attagene TRANS reporter, LXRa transactivation. The gist of the method: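 In this multiplexed TRANS system, compounds act on HepG2 cells carrying GAL4-UAS reporter units and a receptor-GAL4 fusion for 24 h. Induced reporter RNA is amplified, fluorescently labelled and sized by capillary electrophoresis, with DMSO as baseline.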

For experiment [10], the target named is Oxysterols receptor LXR-beta (Homo sapiens) (UniProt P55055). Kind of experiment: ATG_LXRb_TRANS: Attagene TRANS-FACTORIAL HepG2 Assay for human Liver X Receptor beta (LXRb) (AID 2282981). To be noted: HepG2 Attagene TRANS GAL4-LXRb reporter, mRNA. The gist of the method:
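Transient transfection HepG2 (multiplexed RTUs, GAL4-UAS); NR-Gal4 chimera; 24 h exposure; RNA → RT-PCR → 6-FAM primer extension → HpaI → CE; increase vs DMSO.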

The nature of experiment [11]: ATG_M_06_TRANS: Attagene TRANS-FACTORIAL HepG2 Assay for M06 Transcription Factor (Internal Marker) (AID 2282983).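 Further: reporter transcript level by RT-PCR then capillary electrophoresis fluorescence.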 To be noted: HepG2 Attagene TRANS M06 internal marker reporter. The gist of the method:
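Internal-marker background readout from a multiplexed TRANS reporter system in HepG2; 24 h dosing; mRNA induction quantified by RT-PCR plus capillary electrophoresis fluorescence; DMSO as negative control and baseline.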

A short description of experiment [12]: ATG_M_32_TRANS: Attagene TRANS-FACTORIAL HepG2 Assay for M32 Transcription Factor (Internal Marker) (AID 2282984).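 Further: transcript level of a background control reporter unit measured by RT-PCR and capillary electrophoresis.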 To be noted: HepG2 Attagene TRANS M32 internal marker reporter. The gist of the method: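 Measures reporter mRNA induction in human HepG2 liver cells after 24 h chemical treatment. Transcripts from transiently transfected GAL4-UAS reporter units are amplified, fluorescently labelled and sized by capillary electrophoresis; gain of signal relative to DMSO.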

In experiment [13] the target is Nuclear respiratory factor 1 (Homo sapiens) (UniProt Q16656). Kind of experiment: ATG_NRF1_CIS: Attagene CIS-FACTORIAL HepG2 Assay for human Nuclear Respiratory Factor 1 (NRF1) Orphan Gene (AID 2282987; active means hit-call score of the fitted dose curve at least 0.9, where 1 is the maximum; inactive means score below 0.9). To be noted: HepG2 NRF1 cis-element reporter, Attagene multiplex; actives raise or lower the signal. The gist of the method: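 HepG2 cells transiently transfected with multiple cis-regulated reporter units, exposed 24 h. Reporter mRNAs measured by RT-PCR, fluorescent labelling, HpaI digestion and capillary electrophoresis; bidirectional fitting against DMSO.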

The target in experiment [14] is Nuclear receptor subfamily 4 group A member 2 (Homo sapiens) (UniProt P43354). The experiment in a line: ATG_NURR1_TRANS: Attagene TRANS-FACTORIAL HepG2 Assay for human Nuclear Receptor Related Protein 1 (NURR1) (AID 2282985). To be noted: HepG2 Attagene TRANS reporter, mRNA readout. The gist of the method: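 Transient transfection of HepG2, human liver cells, with multiple GAL4-UAS reporter transcription units. Cells dosed 24 h, RNA isolated, reverse-transcribed, PCR-amplified, FAM-labelled, HpaI-digested, sized by capillary electrophoresis. DMSO served as negative control.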

The target in experiment [15] is Transcriptional activator Myb (Homo sapiens) (UniProt P10242). The experiment in a line: ATG_Myb_CIS: Attagene CIS-FACTORIAL HepG2 Assay for human Myeloblastosis (Myb) Proto-Oncogene Transcription Factor (AID 2282986; active means hit-call score of the fitted dose curve at least 0.9, where 1 is the maximum; inactive means score below 0.9). To be noted: HepG2 Attagene CIS-FACTORIAL Myb reporter transcription; actives raise or lower the signal. In a few lines: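 Transiently transfected HepG2 cells carrying a multiplexed cis-promoter reporter set report endogenous Myb activity after 24 h compound exposure. Reporter mRNA is read by RT-PCR with capillary electrophoresis of fluorescent products, fitted bidirectionally against DMSO.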

For experiment [16], the target named is Nuclear receptor subfamily 1 group I member 3 (Homo sapiens) (UniProt Q14994). Kind of experiment: ATG_CAR_TRANS: Attagene TRANS-FACTORIAL HepG2 Assay for human Constitutive Androstane Receptor (CAR) (AID 2282969).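 Further: activators raise reporter mRNA above DMSO so AC50 marks induction.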 To be noted: HepG2 Attagene TRANS-FACTORIAL CAR reporter. The gist of the method: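 Readout is reporter mRNA induction, quantified by fluorescent primer extension and capillary electrophoresis after RT-PCR. Cells were HepG2 transiently carrying chimeric NR-Gal4 constructs with GAL4-UAS reporters, treated for 24 h; activity scored upward from DMSO.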

Experiment [17] has as its target Hepatocyte nuclear factor 4-alpha (Homo sapiens) (UniProt P41235). Kind of experiment: ATG_HNF4a_TRANS: Attagene TRANS-FACTORIAL HepG2 Assay for human Hepatocyte Nuclear Factor 4 alpha (HNF4a) (AID 2282982). To be noted: HepG2 HNF4a transactivation reporter, mRNA readout. The gist of the method:
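Readout is fluorescent reporter-transcript fragments resolved by capillary electrophoresis after RT-PCR from HepG2 cells dosed for 24 h. Cells carried transfected GAL4-UAS reporter constructs measuring exogenous NR-GAL4 chimera activity; DMSO served as baseline.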

In experiment [18] the target is Bile acid receptor (Homo sapiens) (UniProt Q96RI1). The experiment in a line: ATG_FXR_TRANS: Attagene TRANS-FACTORIAL HepG2 Assay for Farnesoid X Receptor (FXR) (AID 2282979).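 Further: hits raise reporter mRNA above DMSO so AC50 marks FXR activation.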 To be noted: HepG2 Attagene TRANS FXR-GAL4 reporter transcription. The gist of the method:
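After 24 h chemical treatment of transfected HepG2 cells, GAL4-UAS reporter transcripts driven by an exogenous FXR-GAL4 fusion were measured by RT-PCR and capillary electrophoresis. Increases over DMSO were fitted.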

Chain of Hepatocyte nuclear factor 4-alpha (Homo sapiens) (P41235 whole entry, looked up, the tested form may be a part): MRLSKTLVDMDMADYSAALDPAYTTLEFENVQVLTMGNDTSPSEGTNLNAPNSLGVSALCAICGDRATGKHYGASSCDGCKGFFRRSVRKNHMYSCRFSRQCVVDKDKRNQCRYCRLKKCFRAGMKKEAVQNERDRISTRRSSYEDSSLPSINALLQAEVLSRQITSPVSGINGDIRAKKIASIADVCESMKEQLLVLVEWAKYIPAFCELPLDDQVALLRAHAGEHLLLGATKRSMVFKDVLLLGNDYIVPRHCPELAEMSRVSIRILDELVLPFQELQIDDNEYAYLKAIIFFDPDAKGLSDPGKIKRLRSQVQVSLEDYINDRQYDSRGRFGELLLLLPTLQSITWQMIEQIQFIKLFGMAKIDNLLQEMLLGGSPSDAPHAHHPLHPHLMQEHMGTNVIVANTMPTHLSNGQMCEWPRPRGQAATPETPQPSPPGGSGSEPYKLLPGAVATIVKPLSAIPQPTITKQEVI
Chain of Nuclear respiratory factor 1 (Homo sapiens) (Q16656 whole entry, looked up): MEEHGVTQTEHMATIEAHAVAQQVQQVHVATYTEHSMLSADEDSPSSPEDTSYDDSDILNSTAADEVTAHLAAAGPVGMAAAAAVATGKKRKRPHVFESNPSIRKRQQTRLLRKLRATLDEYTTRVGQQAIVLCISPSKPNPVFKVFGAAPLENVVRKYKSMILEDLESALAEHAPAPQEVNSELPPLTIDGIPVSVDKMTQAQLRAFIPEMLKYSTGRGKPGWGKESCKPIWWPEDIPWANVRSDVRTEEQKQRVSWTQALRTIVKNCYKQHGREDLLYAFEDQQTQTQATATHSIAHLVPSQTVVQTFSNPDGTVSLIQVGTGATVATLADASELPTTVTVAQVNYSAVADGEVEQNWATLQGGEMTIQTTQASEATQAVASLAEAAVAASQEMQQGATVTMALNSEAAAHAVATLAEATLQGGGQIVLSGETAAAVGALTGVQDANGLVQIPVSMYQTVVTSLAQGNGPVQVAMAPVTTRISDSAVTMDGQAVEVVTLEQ
Chain of X-box-binding protein 1 (Homo sapiens) (P17861 whole entry, looked up, the tested form may be a part): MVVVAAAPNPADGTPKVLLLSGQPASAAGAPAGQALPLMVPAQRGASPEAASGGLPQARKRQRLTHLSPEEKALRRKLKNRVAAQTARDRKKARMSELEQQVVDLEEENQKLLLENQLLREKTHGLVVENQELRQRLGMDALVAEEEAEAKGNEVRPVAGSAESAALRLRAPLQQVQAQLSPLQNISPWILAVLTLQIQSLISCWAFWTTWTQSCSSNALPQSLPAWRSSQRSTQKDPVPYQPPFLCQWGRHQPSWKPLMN
Chain of Glucocorticoid receptor (Homo sapiens) (P04150 whole entry, looked up, the tested form may be a part): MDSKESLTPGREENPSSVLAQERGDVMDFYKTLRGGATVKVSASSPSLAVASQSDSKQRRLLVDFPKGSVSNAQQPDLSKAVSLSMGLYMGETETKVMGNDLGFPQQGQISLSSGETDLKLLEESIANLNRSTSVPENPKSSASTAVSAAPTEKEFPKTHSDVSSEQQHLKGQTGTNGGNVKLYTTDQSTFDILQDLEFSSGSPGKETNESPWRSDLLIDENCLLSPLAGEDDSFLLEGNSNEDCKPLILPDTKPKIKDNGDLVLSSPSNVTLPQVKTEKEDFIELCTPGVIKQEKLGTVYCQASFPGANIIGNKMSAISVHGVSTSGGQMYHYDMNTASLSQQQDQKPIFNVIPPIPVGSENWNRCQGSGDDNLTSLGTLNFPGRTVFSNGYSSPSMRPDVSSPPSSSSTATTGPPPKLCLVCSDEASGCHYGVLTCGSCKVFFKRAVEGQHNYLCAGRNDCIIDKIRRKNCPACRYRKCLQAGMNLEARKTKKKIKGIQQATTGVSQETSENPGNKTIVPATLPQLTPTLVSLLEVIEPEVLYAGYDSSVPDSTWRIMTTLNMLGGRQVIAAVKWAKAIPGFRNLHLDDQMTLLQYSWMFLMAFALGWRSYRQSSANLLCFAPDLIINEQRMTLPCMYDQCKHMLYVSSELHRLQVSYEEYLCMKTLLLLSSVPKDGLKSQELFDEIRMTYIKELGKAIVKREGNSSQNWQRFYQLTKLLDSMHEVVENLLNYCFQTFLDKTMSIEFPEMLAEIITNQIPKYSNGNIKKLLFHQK
Chain of Nuclear receptor subfamily 1 group I member 3 (Homo sapiens) (Q14994 whole entry, looked up, the tested form may be a part): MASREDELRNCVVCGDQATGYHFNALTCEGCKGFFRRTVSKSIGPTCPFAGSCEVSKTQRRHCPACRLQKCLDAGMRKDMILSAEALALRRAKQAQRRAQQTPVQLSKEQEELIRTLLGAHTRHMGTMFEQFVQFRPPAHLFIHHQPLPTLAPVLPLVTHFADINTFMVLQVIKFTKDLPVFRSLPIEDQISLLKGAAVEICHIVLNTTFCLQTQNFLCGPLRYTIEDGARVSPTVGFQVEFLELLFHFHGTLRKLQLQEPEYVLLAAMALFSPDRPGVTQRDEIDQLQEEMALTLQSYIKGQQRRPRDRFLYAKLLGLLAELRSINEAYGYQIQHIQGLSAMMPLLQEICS
Chain of Nuclear receptor subfamily 4 group A member 2 (Homo sapiens) (P43354 whole entry, looked up, the tested form may be a part): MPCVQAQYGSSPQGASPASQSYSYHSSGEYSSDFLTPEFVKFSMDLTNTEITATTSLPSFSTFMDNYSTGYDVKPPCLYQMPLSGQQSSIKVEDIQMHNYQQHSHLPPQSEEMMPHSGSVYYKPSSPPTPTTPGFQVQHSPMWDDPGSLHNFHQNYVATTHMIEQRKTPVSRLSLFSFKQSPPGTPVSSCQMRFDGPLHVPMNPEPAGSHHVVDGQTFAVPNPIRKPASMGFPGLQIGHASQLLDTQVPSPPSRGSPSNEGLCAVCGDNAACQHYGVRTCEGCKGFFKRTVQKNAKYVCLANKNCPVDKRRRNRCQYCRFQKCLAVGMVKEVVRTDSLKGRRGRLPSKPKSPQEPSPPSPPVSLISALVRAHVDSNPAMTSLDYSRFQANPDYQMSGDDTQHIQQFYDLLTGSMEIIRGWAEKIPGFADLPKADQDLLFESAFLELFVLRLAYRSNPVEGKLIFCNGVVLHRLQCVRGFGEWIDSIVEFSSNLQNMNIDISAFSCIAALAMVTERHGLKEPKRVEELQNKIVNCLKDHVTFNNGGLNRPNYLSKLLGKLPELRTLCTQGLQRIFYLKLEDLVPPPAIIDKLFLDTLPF
Chain of Estrogen receptor (Homo sapiens) (P03372 whole entry, looked up, the tested form may be a part): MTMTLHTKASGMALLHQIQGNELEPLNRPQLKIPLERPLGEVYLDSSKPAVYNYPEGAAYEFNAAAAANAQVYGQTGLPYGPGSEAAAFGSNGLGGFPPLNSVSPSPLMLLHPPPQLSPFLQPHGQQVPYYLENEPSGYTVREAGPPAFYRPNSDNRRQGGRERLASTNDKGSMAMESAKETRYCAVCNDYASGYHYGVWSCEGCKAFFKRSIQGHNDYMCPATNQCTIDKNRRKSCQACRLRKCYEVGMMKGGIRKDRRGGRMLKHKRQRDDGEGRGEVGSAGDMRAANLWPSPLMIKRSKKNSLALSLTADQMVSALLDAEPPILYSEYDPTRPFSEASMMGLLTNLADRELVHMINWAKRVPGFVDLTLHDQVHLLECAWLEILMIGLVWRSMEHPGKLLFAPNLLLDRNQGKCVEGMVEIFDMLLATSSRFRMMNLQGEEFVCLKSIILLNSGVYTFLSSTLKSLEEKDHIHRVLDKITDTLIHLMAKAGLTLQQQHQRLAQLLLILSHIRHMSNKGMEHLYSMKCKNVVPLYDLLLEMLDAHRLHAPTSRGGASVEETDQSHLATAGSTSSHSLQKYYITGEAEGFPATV
Chain of Transcriptional activator Myb (Homo sapiens) (P10242 whole entry, looked up): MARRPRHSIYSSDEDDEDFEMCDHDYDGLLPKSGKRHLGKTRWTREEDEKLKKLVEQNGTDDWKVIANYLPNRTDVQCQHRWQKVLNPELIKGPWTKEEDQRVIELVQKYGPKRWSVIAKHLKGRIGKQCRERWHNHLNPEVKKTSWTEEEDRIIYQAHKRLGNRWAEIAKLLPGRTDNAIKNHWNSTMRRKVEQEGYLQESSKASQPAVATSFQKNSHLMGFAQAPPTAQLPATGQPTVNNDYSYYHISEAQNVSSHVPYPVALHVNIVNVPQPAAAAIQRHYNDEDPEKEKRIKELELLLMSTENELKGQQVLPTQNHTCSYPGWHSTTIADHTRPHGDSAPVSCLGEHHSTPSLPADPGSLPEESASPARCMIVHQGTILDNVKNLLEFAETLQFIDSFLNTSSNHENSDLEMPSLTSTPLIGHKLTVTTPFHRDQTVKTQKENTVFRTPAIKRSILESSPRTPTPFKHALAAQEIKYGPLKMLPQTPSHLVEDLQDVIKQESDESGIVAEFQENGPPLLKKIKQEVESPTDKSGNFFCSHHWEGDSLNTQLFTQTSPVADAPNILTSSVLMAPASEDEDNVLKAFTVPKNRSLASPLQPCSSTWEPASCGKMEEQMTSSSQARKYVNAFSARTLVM
Chain of Oxysterols receptor LXR-beta (Homo sapiens) (P55055 whole entry, looked up, the tested form may be a part): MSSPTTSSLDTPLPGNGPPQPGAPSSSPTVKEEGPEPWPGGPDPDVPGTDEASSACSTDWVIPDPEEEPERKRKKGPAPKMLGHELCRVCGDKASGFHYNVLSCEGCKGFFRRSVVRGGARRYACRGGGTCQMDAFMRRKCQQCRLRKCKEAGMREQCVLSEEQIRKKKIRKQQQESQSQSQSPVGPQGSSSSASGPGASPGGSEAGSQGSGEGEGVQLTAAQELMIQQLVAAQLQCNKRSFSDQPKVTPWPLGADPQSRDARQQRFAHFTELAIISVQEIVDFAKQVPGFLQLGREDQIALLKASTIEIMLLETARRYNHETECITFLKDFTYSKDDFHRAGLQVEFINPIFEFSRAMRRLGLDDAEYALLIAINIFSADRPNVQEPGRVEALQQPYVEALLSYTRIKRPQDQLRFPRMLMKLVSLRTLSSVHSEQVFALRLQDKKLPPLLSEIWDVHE

Regarding `Nc1cc(N)cc(C(=O)O)c1`, the compound was classed as inactive in experiment [1], in [2], in experiment [3], in experiment [4], in [5] and in experiment [6]. Further, the compound was classed as inactive in experiment [7], in experiment [8], in [9], in experiment [10], in experiment [11] and in experiment [12]. Further, in experiment [13], the call was inactive.

For the compound `CO[Si](C)(OC)c1ccccc1`, the result in [1], in experiment [2], in experiment [4], in experiment [5], in [6] and in experiment [8] was inactive. The compound was classed as inactive in [11], in experiment [14] and in experiment [15]. The AC50 – broadly, the concentration giving half of the maximal activity seen – in experiment [3] is 7.98 µM (active).

For `CC(C)=CCC[C@](C)(O)[C@@H]1CC=C(C)CC1`, the call in experiment [1], in experiment [2], in experiment [3], in experiment [16], in experiment [5] and in [6] was inactive. Also, the result in [9], in [14], in experiment [15] and in experiment [13] was inactive.

Regarding `CCCCCCCCCCCCN(CCCCCCCCCCCC)CCCCCCCCCCCC`, the compound was classed as inactive in experiment [1], in [2], in experiment [3], in experiment [16], in experiment [5] and in experiment [6]. The outcome in experiment [9], in [10], in experiment [11], in experiment [12], in [15] and in [13] was inactive.

Consider `COc1ccc(NC(=O)CC(C)=O)cc1`, for which the result in experiment [1], in experiment [2], in [3], in [16], in experiment [5] and in [6] was inactive. The outcome in experiment [9], in [17], in [11], in experiment [12], in experiment [14] and in experiment [15] was inactive. Further, in experiment [13], the compound was called inactive.

For `CCC(O)CO` (configuration not stated), the compound was classed as inactive in experiment [1], in [2], in experiment [3], in experiment [4], in [5] and in experiment [6]. Further, the compound was called inactive in [7], in experiment [8], in experiment [18], in experiment [9], in [17] and in [12]. Further, the compound was called inactive in experiment [15] and in [13].

For `Fc1c(F)c(F)c(Br)c(F)c1F`, the call in experiment [1], in experiment [2], in [3], in experiment [16], in experiment [5] and in experiment [6] was inactive. Also, the compound was classed as inactive in experiment [10], in experiment [11], in [14], in [15] and in experiment [13].

Regarding `O=C(O)CCCCCCCCCCC(=O)O`, the call in experiment [1], in [2], in experiment [3], in experiment [4], in experiment [5] and in experiment [6] was inactive. Further, the outcome in experiment [8], in [9], in experiment [10], in experiment [17], in experiment [11] and in experiment [14] was inactive. Besides, the compound was classed as inactive in [13].

Regarding `ClCCCl`, the result in experiment [1], in [2], in experiment [3], in experiment [16], in experiment [5] and in experiment [11] was inactive. The result in [14] and in [15] was inactive.

As for `CC1=CCC(O)(C(C)C)CC1` (configuration not stated), the result in experiment [1], in experiment [2], in experiment [3], in experiment [4], in experiment [5] and in experiment [6] was inactive. The result in experiment [8], in experiment [9], in [10], in experiment [17], in experiment [11] and in experiment [12] was inactive. The compound was called inactive in [13].

Take `CN1[C@@H]2CC(OC(=O)[C@H](CO)c3ccccc3)C[C@H]1[C@@H]1O[C@@H]12` (some centres not stated): the outcome in experiment [1], in experiment [2], in experiment [3], in experiment [4], in experiment [5] and in experiment [7] was inactive. For the same compound, the outcome in [9], in experiment [10], in experiment [11] and in experiment [12] was inactive.
